Rows were chosen to be rich in hits. Some 3% of all compounds tested hit in one or more screens of this group.
CF NFkB inh = inhibitors of cystic fibrosis induced NF-kB | KKLEB NF-kB-GFP reporter, PAF-induced, GFP fluorescence overnight | inhibition, % at 5 µM | hit rate 0.86% among 360,000;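 active = at least 50% inhibition at 5 µM, scaled per plate between neutral and stimulator controls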;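 also: PAF is a Pseudomonas aeruginosa culture filtrate used as stimulus; plate controls were PAF-stimulated DMSO wells for no effect and unstimulated DMSO wells for full effect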
TRPM1 prom inh = reduces MITF-dependent TRPM1 promoter luciferase signal; SK-MEL-5 TRPM1 promoter luciferase, 24 h; inhibition, % at 12.5 µM; hit rate 0.83% among 330,000; AID 488899;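 active = mean inhibition across replicates of 60% or more, whatever share of single replicates reaches that level; inconclusive = some that reach 60%, reason not given; inactive = mean inhibition across replicates below 60%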
EBV LMP1 NFkB = Epstein-Barr LMP1 NF-kappaB reporter inhibition | hit rate 0.69% among 350,000 | inhibition, % at 12.5 µM | LMP1-induced NF-kappaB luciferase reporter cells, luminescence; in the data active = inhibition above about 41%; inconclusive = no clear call, values can overlap the other calls;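 also: 0% = neutral control wells and 100% = reference inhibitor control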
KKLEB tox = CF airway cell cytotoxicity counter-screen; KKLEB CF airway cells viability, ATPlite luminescence, overnight; hits give low values; cells stimulated with P. aeruginosa culture filtrate; activity change (cytotoxicity), % at 5 µM; hit rate 0.36% among 360,000; AID 602141;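 active = corrected activity change at or below -50% at 5 µM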
Peg3 promoter = reduces Peg3 promoter-driven luciferase expression in HeLa; hit rate 1.7% among 360,000; HeLa PEG-Prom luciferase reporter, luminescence, overnight; inhibition, % at 20 µM;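 active = inhibition of at least 50% at 20 µM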
HIF-2a block = blocks HIF-2a reporter activity. AID 624352. inhibition, % at 18.8 µM. hit rate 0.72% among 360,000. 786-0 RCC cells HIF-2a reporter, luciferase luminescence, overnight;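 active = inhibition of the luminescence signal of 40% or more relative to plate controls, in a single-dose primary screen at 18.75 µM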
Numbers without * were called inactive; ? = inconclusive; nt = not tested or not shown.

SMILES | CF NFkB inh | TRPM1 prom inh | EBV LMP1 NFkB | KKLEB tox | Peg3 promoter | HIF-2a block
O=C(Nc1ccc(S(=O)(=O)Nc2nccs2)cc1)c1cccc(N2C(=O)c3ccccc3C2=O)c1 | -5 | -11 | 4 | -4 | -12 | 4
Nc1c(C(O)(C(F)(F)F)C(F)(F)F)cc(C(O)(C(F)(F)F)C(F)(F)F)c2ccccc12 | 2 | 0 | -13 | -8 | 34 | 41*
CCN(CC)CCNc1c(C)cc(CO)c(Cl)c1C | 13 | nt | 7 | -7 | 72* | 20
COc1ccnc(Oc2ccccc2)c1C(=O)N/C=N/OCc1ccc(F)cc1Cl | 40 | -5 | 1 | -26 | 57* | -12
O=c1[nH]nnc2cc(Cl)ccc12 | -4 | 8 | -3 | -1 | 23 | 9
COC(=O)Cn1c(C(=O)N2CCCC2)cc2c1C[C@H]1CN(C(=O)c3ccccc3)[C@@](Cc3ccc(OC)cc3)(C(=O)OC)[C@@H]21 | nt | nt | nt | nt | nt | 11
COc1ccc(Cc2c(-c3ccc(F)cc3)nc3c4ccccc4ccn23)c(C)c1 | -3 | nt | nt | -7 | -54 | -85
CC1CCN(c2ccccc2NC(=O)c2ccc(N3CCOCC3)c([N+](=O)[O-])c2)CC1 | 43 | 4 | -1 | -54* | 3 | 8
O=C(Nc1c(-c2ccccc2)[nH][nH]c1=O)c1ccco1 | -37 | nt | nt | 9 | -6 | 4
COc1ccc(CCNC(=O)CSC(=O)c2ccccc2)cc1OC | -14 | -4 | 43* | 2 | 11 | 19
C[C@H](CO)N1C[C@H](C)[C@@H](CN(C)Cc2cccc(F)c2)Oc2cc(-c3cccc(C#N)c3)ccc2S1(=O)=O | -34 | nt | -1 | 0 | 11 | 9
O=C(OCCNc1nc(-c2ccccc2)nc2ccccc12)c1cccnc1 | -7 | -17 | 3 | -6 | 21 | 11
CCOC(=O)C1=CC[C@@H](c2ccccc2)N(S(=O)(=O)c2ccc(C)cc2)[C@H]1C#N | 43 | nt | nt | -16 | -75 | -43
Cc1ccn2c(NCc3ccccc3)c(-c3cccc(SC4CCCCC4)c3)nc2c1 | 15 | 0 | -1 | 0 | -46 | -64
Cc1cc(N)ccc1-n1nc2ccccc2n1 | -8 | 2 | 4 | 7 | -53 | 5
CCCCC(CC)CO (configuration not stated) | 18 | 5 | -10 | 8 | 110* | 8
Cc1noc2ncnc(Oc3cc(Cl)ccc3Cl)c12 | -27 | 8 | 20 | -7 | 94* | 14
Cc1csc(N/N=C/c2ccccn2)n1 | -7 | 46 | ? | -23 | -16 | 1
Nc1ccc(C(=O)N/N=C\c2cc(N=Nc3cccc4ccccc34)ccc2O)cc1 | 7 | 40 | 60* | 6 | 27 | -41
N/C(=N\N=C/c1ccc(F)cc1)N/N=C\c1ccc(F)cc1 | 0 | 10 | -13 | -16 | 23 | -99
Cc1ccc(Cn2c(C)c(C(=O)NCc3ccc4c(c3)OCO4)sc2=O)cc1 | -9 | nt | nt | 3 | 7 | 4
COc1ccc(S(=O)(=O)N(C(=O)C(C)C)c2ccc3oc(=O)sc3c2)cc1 | -17 | 8 | -12 | 37 | 2 | 8
CC12C=CC(=O)C=C1CCC1C2C(=O)C[C@@]2(C)C1CCC2(O)C(=O)CO (some centres not stated) | 12 | -5 | 5 | 1 | -10 | 2
O=C(C(=O)N1CCC(c2ccccc2)CC1)c1cccc([N+](=O)[O-])c1 | nt | nt | nt | nt | nt | 2
CC(C)COCc1ccc(O)c2ncccc12 | 2 | 63* | 8 | -1 | 55* | 21
SMILES | CF NFkB inh | TRPM1 prom inh | EBV LMP1 NFkB | KKLEB tox | Peg3 promoter | HIF-2a block
CCOc1ccc(CCNC(=O)CCn2ccc3cc(S(=O)(=O)N4CCCC4)ccc32)cc1 | -14 | 16 | 72* | 4 | 19 | 0
CCNC(=O)C1(C)CCCN(Cc2cccc3ccccc23)C1 (configuration not stated) | 26 | nt | nt | -8 | 6 | 13
CCCNC(=O)CSc1nnc(NC(=O)C2CC(=O)N(c3ccccc3OC)C2)s1 (configuration not stated) | -26 | nt | -3 | 6 | -15 | 5
CCn1c(NC(=O)c2ccc(C)cc2)c2ccccc2nc1=O | 10 | -4 | 79* | -6 | 16 | 22
O=C1/C(=C/c2ccc(F)cc2)SC(=S)N1CC(=O)N1CCCCC1c1cccnc1 (configuration not stated) | 17 | 7 | 13 | -6 | 103* | 34
CC1(C)CCCN(C(=O)c2ccc3c(c2NCCO)C(=O)c2ccccc2C3=O)C1 | -2 | 16 | -9 | -1 | 23 | 40*
Cc1nc2ccc(F)cc2cc1C(=O)NCC1CCCO1 (configuration not stated) | -7 | -9 | 0 | -89* | -1 | 14
CCOc1ccc(-c2cc(C(=O)Nc3cc(OC)c(OC)c(OC)c3)[nH]n2)c(C)c1 | -14 | nt | nt | -20 | 4 | -22
CN1CCN(c2ccc(NC(=O)c3ccc(-c4ccc(Br)cc4)o3)cc2)CC1 | -23 | 12 | -7 | -36 | 89* | -16
O=C(CCCN1C(=O)/C(=C/c2cccs2)SC1=S)Nc1ccc(C(=O)O)cc1 | -7 | -2 | -3 | 9 | 13 | 6
CC(C)CCCCCCNC(=S)Nc1ccc(S(=O)(=O)N2CCOCC2)cc1 | 52* | 1 | -7 | -26 | 62* | 9
Cc1sc2ncnc(Sc3ccccc3C(=O)O)c2c1C | 15 | -4 | 3 | -4 | -1 | 7
CN(C)C1CCN(Cc2cc(COCc3ccccc3)c3cccnc3c2O)C1 (configuration not stated) | 21 | 73* | 29 | -9 | 36 | 2
CCc1nc2ccc(C(=O)NCc3ccccc3OC)cn2c1N(CC)CCOC | -9 | nt | nt | -2 | -5 | -6
CC(C)(C)c1ccc(OCCCCCCN2CCNCC2)cc1 | 7 | 25 | 2 | -19 | 64* | 10
O=C(CCCN1C(=O)/C(=C/c2cccs2)SC1=S)Nc1cccc(O)c1 | -1 | -5 | 5 | -4 | 61* | 14
COc1cc2c(cc1OC)C(=O)C(c1ccc3c(c1)OCO3)CC2 (configuration not stated) | -33 | nt | -2 | 3 | -15 | -27
CCOC(=O)OCC(=O)C1(O)CCC2C3CCC4=CC(=O)CCC4(C)C3C(O)CC21C (configuration not stated) | 68* | -30 | 0 | 23 | -10 | 18
COc1ccc(/C=N/N2C(=O)CSC2=S)cc1 | -20 | -9 | 1 | 1 | -7 | -9
COc1cccc(C(=O)Nc2ccc3c(cc2=O)[C@@H](NC(C)=O)CCc2cc(OC)c(OC)c(OC)c2-3)c1 | 38 | 62* | 36 | -11 | 22 | 37
C[C@@H]1CN([C@H](C)CO)C(=O)CCCn2nncc2CO[C@H]1CN(C)C(=O)Nc1ccc(N2CCN(C)CC2)cc1 | -2 | nt | -6 | -3 | -7 | 5
O=C1C(C2=C(O)c3ccccc3C2=O)=Nc2ccccc21 | 20 | 66* | 28 | -9 | 24 | -22

Bioassay records as filed in PubChem.
